The values that follow come from PubChem BioAssay (NCATS).

SMILES strings stand for the structures. Records with an inconclusive call do not appear. The source made the active and inactive calls. Calls follow the shape of the dose curve; as a rule, active = well fitted inhibition curve with a large enough effect; inconclusive = small, poorly fitted or top-dose-only effect; inactive = no such curve, though single readings can be large or run the other way.
% is scaled to controls: 0 for no effect and ±100 for the full control effect; potency is read from the fitted curve at half-maximal effect.

Chain of N-terminal Xaa-Pro-Lys N-methyltransferase 1 (Homo sapiens) (Q9BV86 whole entry, looked up): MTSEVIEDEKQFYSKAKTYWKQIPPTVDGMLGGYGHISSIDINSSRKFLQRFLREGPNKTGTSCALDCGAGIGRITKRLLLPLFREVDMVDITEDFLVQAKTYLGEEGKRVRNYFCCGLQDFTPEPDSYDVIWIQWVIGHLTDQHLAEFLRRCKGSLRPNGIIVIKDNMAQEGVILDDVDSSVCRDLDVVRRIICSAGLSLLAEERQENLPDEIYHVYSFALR

For the assay, the target named is N-terminal Xaa-Pro-Lys N-methyltransferase 1 (Homo sapiens) (UniProt Q9BV86). Kind of assay: qHTS Assay for Inhibitors of N-terminal methyltransferase 1 (NTMT1): LOPAC validation of the NTMT1 SAHH-coupled ThioGlo3 Assay (AID 1347143).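 Also: SAH from peptide methylation measured as thiol fluorescence via SAHH coupling and ThioGlo3; nearly all actives have a fitted effect of over 70% in size.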 The conditions noted are these: recombinant NTMT1, SAHH-coupled ThioGlo3 fluorescence; series mostly up to 114 µM; activity change, negative = inhibition: at the top concentration. An outline of the steps:
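Steps: dispense 125nM NTMT1; pin-transfer test compounds at several concentrations, with 1uM RCC1-6 peptide as control; incubate 1 min; start with reagent holding 100uM SAM, 10uM SAHH, 15uM ThioGlo3; read at 0 and 30 min.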
As to `CCCCCCCCCCCCCC(=O)O[C@@H]1[C@@H](C)[C@@]2(O)[C@@H](C=C(CO)C[C@@]3(O)C(=O)C(C)=C[C@@H]23)C2C(C)(C)[C@@]21OC(C)=O` (stereo partly drawn), the “activity change, negative = inhibition” value is 22.1% (inactive).

For `CC(N)c1cccc(Cl)c1Cl` (stereo not drawn), the “activity change, negative = inhibition” value is -14.9% (inactive).

On to `O=[N+]([O-])c1cc(O)c(O)c([N+](=O)[O-])c1`, for which the Potency is 44.7 µM (active).

Take `CCCN(CCC)C1CCc2cccc(O)c2C1` (stereo not drawn): the “activity change, negative = inhibition” value was -8.02% (inactive).

Turning to `C[C@@H]1O[C@@H](O[C@H]2C[C@@H](O)[C@]3(CO)[C@@H]4C(CC[C@]3(O)C2)[C@@]2(O)CC[C@H]([C@@H]3COC(=O)C3)[C@@]2(C)C[C@H]4O)[C@H](O)[C@H](O)[C@H]1O` (stereo partly drawn), the “activity change, negative = inhibition” value is -9.75% (inactive).

As for `CN(N=O)c1ccc(O)c(O)c1`, the Potency was 35.5 µM (active).

`CC(C)(C)OC(=O)NC1[C@H]2CNC[C@@H]12` (stereo partly drawn): the “activity change, negative = inhibition” value is 8.12% (inactive).

Turning to `CN1CCc2cc(O)cc3c2[C@H]1Cc1ccc(O)c(O)c1-3`, the Potency was 35.5 µM (active).

For the compound `Nc1ncnc2c1ncn2[C@@H]1O[C@H](COP(=O)(O)CP(=O)(O)OP(=O)(O)O)C(O)[C@H]1O` (stereo partly drawn), the “activity change, negative = inhibition” value is -15.3% (inactive).

Take `CCCn1c(=O)c2[nH]c(C3CCCC3)nc2n(CCCOC(=O)c2ccc(S(=O)(=O)F)cc2)c1=O`: the “activity change, negative = inhibition” value was -5.27% (inactive).

Consider `CCCN1CC[C@@H]2c3cc(O)ccc3CC[C@@H]21`, for which the “activity change, negative = inhibition” value is -22.7% (inactive).

As for `O=C(NC1CN2CCC1CC2)c1cc2ccoc2cn1` (stereo not drawn), the “activity change, negative = inhibition” value is -0.265% (inactive).

For the compound `c1ccc2c(N3CCNCC3)cccc2c1`, the Potency was 50.1 µM (active).

`CC(=O)NBr`: the “activity change, negative = inhibition” value is -7.26% (inactive).

In the case of `NCC(CP(=O)(O)O)c1ccc(Cl)cc1` (stereo not drawn), the “activity change, negative = inhibition” value was -6.88% (inactive).

Consider `CN(N=O)c1cc(O)ccc1O`, for which the Potency is 3.55 µM (active).

Turning to `NC(=O)COc1c(F)cc(SCCNS(=O)(=O)c2ccccc2)cc1F`, the “activity change, negative = inhibition” value was -17.3% (inactive).

As for `CC(C)CC(NP(=O)(O)O[C@@H]1O[C@@H](C)[C@H](O)[C@@H](O)[C@H]1O)C(=O)NC(Cc1c[nH]c2ccccc12)C(=O)O` (stereo partly drawn), the “activity change, negative = inhibition” value was -4.1% (inactive).

With `CCCN(CCC)CCc1ccc(O)c(O)c1`, the “activity change, negative = inhibition” value is 48.4% (inactive).

For the compound `C[N+](C)(C)CC#CCN1CCCC1=O`, the Potency is 28.2 µM (active).

Turning to `CC(=O)c1c(O)c(C)c(O)c(Cc2c(O)c3c(c(C(=O)/C=C/c4ccccc4)c2O)OC(C)(C)C=C3)c1O`, the Potency was 50.1 µM (active).

Take `NCCc1ccc(S(=O)(=O)F)cc1`: the “activity change, negative = inhibition” value was -6.55% (inactive).

As to `[Cl-].[Cl][Pt].[NH2-].[NH2-].c1ccncc1`, the Potency was 7.08 µM (active).

Consider `CCCN1CCC[C@@H](c2cccc(O)c2)C1`, for which the “activity change, negative = inhibition” value is -12.8% (inactive).

Consider `COc1ccc2c(c1)C13CCCCC1C(C2)N(C)CC3` (stereo not drawn), for which the “activity change, negative = inhibition” value is -12.2% (inactive).

Take `CC(C)(C)c1o[nH]c(=O)c1CC(N)C(=O)O` (stereo not drawn): the “activity change, negative = inhibition” value was -15.7% (inactive).

For the compound `C[N+](C)(C)CC#CCOC(=O)Nc1cccc(Cl)c1`, the “activity change, negative = inhibition” value is -20.4% (inactive).

Regarding `CC(C)NP(=O)(NC(C)C)OP(=O)(NC(C)C)NC(C)C`, the “activity change, negative = inhibition” value was -4.54% (inactive).

`CN1CC[C@@]2(C)c3cc(O)ccc3N(C)C12` (stereo partly drawn): the Potency is 44.7 µM (active).

In the case of `CC(C)(O)[C@@H]1[C@H]2OC(=O)[C@@H]1[C@]1(O)C[C@H]3O[C@]34C(=O)O[C@H]2[C@]14C` (tested in a mixture with another compound), the “activity change, negative = inhibition” value is -9.34% (inactive).

Regarding `CC1(C(=O)O)C2CCC(O2)C1(C)C(=O)O` (stereo not drawn), the “activity change, negative = inhibition” value was -16.9% (inactive).

On to `C[C@]12Cc3cn4c(nc3C=C1CCC1C2CC[C@@]2(C)[C@H]1CC[C@@]2(O)C#N)nc1ccccc14` (stereo partly drawn), for which the “activity change, negative = inhibition” value is -15.7% (inactive).

In the case of `CC(Cc1ccc(OCC(=O)O)cc1)NCC(O)c1cccc(Cl)c1` (stereo not drawn), the “activity change, negative = inhibition” value was -5.1% (inactive).
